Data reported in PubChem BioAssay (NCI).
The panel holds about 83,000 compounds, 20% with a hit somewhere; the sample as a whole holds those more often.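 96-well plates, one dose, 48 hours. Percent growth reported; active if below 10.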 Unmarked numbers belong to inactive results. Activity calls are given as the source filed them.

Columns and labels:
Assay in all cases: NCI-60 one-dose screen, 48 h (100 = growth as untreated, 0 = no growth, -100 = all killed)
Conditions in all cases: 10 µM unless noted
RPMI-8226 leukemia = tested on: RPMI-8226 leukemia
OVCAR-8 ovarian = tested on: OVCAR-8 ovarian
OVCAR-5 ovarian = tested on: OVCAR-5 ovarian
OVCAR-4 ovarian = tested on: OVCAR-4 ovarian
SK-OV-3 ovarian = tested on: SK-OV-3 ovarian
IGROV1 ovarian = tested on: IGROV1 ovarian
OVCAR-3 ovarian = tested on: OVCAR-3 ovarian
HS 578T breast = tested on: HS 578T breast
NCI/ADR-RES ovarian = tested on: NCI/ADR-RES ovarian
T-47D breast = tested on: T-47D breast
BT-549 breast = tested on: BT-549 breast
MDA-MB-435 melanoma = tested on: MDA-MB-435 melanoma
SW-620 colon = tested on: SW-620 colon
MCF7 breast = tested on: MCF7 breast
HCT-116 colon = tested on: HCT-116 colon
HCC-2998 colon = tested on: HCC-2998 colon
KM12 colon = tested on: KM12 colon

| SMILES | growth (RPMI-8226 leukemia) | growth (OVCAR-8 ovarian) | growth (OVCAR-5 ovarian) | growth (OVCAR-4 ovarian) | growth (SK-OV-3 ovarian) | growth (IGROV1 ovarian) | growth (OVCAR-3 ovarian) | growth (HS 578T breast) | growth (NCI/ADR-RES ovarian) | growth (T-47D breast) | growth (BT-549 breast) | growth (MDA-MB-435 melanoma) | growth (SW-620 colon) | growth (MCF7 breast) | growth (HCT-116 colon) | growth (HCC-2998 colon) | growth (KM12 colon) |
| --- | --- | --- | --- | --- | --- | --- | --- | --- | --- | --- | --- | --- | --- | --- | --- | --- | --- |
| Nc1nnc2cc(F)ccc2n1 | 102% | 110% | 97.9% | 115% | 91.6% | 102% | 96.2% | 97.2% | 103% | 96% | 81.5% | 118% | 94.1% | 96.3% | 91.9% | 103% | 103% |
| Cn1c2ccccc2c2nnc(NCCCCO)nc21 | 69.6% | 100% | 86.5% | 94.6% | 86.5% | 57.8% | 88.6% | 81.6% | 94.3% | 76.5% | 101% | 110% | 93% | 59.2% | 90.1% | 98% | 94.8% |
| Oc1ccc2ccccc2c1CN1CCOCC1 | 97.5% | 105% | 113% | 108% | 104% | 106% | 120% | 112% | 113% | 104% | 103% | 112% | 113% | 106% | 103% | 105% | 114% |
| Nc1c(Br)cc(O)c2c1C(=O)c1ccccc1C2=O | 84% | 55.6% | 112% | 87.4% | 109% | 56.3% | 96.2% | 88.8% | 89.6% | 93.7% | 94.5% | 98% | 61.7% | 83.8% | 69.8% | – | 24.7% |
| Nc1ccn(C2OC(CO)C(O)C2F)c(=O)n1 (stereo unspecified) | 73.8% | 61.8% | 93.2% | 84.4% | 103% | 109% | 80.4% | 90.8% | 73.2% | 94.1% | 93.9% | 78.4% | 67.7% | – | 49.2% | 49.7% | 89.6% |
| COC(=O)C1=C(C)C(=O)CC1 | 110% | 109% | 99.6% | 119% | 112% | 112% | 114% | 104% | 135% | 127% | 114% | 121% | 106% | – | 103% | 116% | 121% |
| NC(=S)N/N=C/c1ccc(OC(=O)COc2ccc(Cl)cc2)cn1 | 59.1% | 23.9% | 120% | 59.2% | 82.1% | 46.5% | 56.4% | 114% | 27.9% | 33.9% | 55% | 59.1% | 46.3% | 23.6% | 39.7% | – | 64.8% |
| CC(=O)N=c1ccc2nc3c(cc(N)c4ccccc43)oc-2c1 | -19.9% (active) | -22.1% (active) | -73.5% (active) | -89.8% (active) | 80.1% | -81.7% (active) | -82.8% (active) | -27.7% (active) | -6.88% (active) | -57.8% (active) | 10.4% | -82.3% (active) | -88.7% (active) | -74.9% (active) | -45.2% (active) | -4.32% (active) | -59.9% (active) |
| Cc1cccc2ccccc12 | 101% | 100% | 104% | 108% | 103% | 112% | 110% | 107% | 99.6% | 109% | 99.6% | 104% | 102% | 84.1% | 95.8% | 99.8% | 106% |
| CCCCCCCCCCCCCC/C=C\C(CC(=O)O)C(=O)O (stereo unspecified) | 113% | 103% | 105% | 112% | 105% | 117% | 114% | 127% | 107% | 115% | 116% | 126% | 103% | 105% | 103% | 102% | 103% |
| CCOc1ccc2c(c1)c(C)cc(C)[n+]2CC | 52.1% | 62.4% | 98.5% | 58.8% | 83.4% | 82.3% | 76.2% | 104% | 113% | 69.5% | 33.8% | 73.9% | 84% | 72.3% | 54.5% | 82.9% | 17.6% |
| C=CCOc1ccc(Cl)cc1Cl | 113% | 119% | 93.1% | 106% | 118% | 116% | 111% | 113% | 109% | 103% | 101% | 102% | 107% | – | 104% | 114% | 109% |
| CN(C)Cc1ccccn1 | 90.9% | 101% | 102% | 106% | 112% | 102% | 117% | 114% | 103% | 102% | – | 103% | 103% | 97% | 99.8% | 119% | 111% |
| Nc1nc2nnc(-c3ccccc3)c(-c3ccccc3)n2n1 | 50.7% | 101% | 86.3% | 101% | 102% | 127% | 185% | 88.9% | 97.2% | 84.7% | 103% | 106% | 97.9% | 98.7% | 102% | 93.1% | 132% |
| O=c1cc(Cl)nc2ccccn12 | 114% | 110% | 101% | 120% | 110% | 96.5% | 100% | 104% | 104% | 103% | 107% | 108% | 105% | 91.4% | 99.6% | 102% | 96.6% |
| O=C(O)Cc1ccccn1 | 102% | 102% | 101% | 117% | 104% | 105% | 114% | 109% | 111% | 110% | 101% | 104% | 105% | 100% | 104% | 111% | 104% |
| O=C(NCc1ccccc1)/C(=C/c1ccccc1)NC(=O)c1ccccc1 | 96.5% | 97.1% | 123% | 115% | 102% | 104% | 117% | 99.2% | 104% | 110% | 98.6% | 113% | 102% | – | 107% | 102% | 101% |
| CN1C(=O)NC(c2ccc(Cl)cc2)(c2ccc(Cl)cc2)C1=O | 84.2% | 102% | 112% | 96.4% | 115% | 91% | 104% | 90.4% | 86.8% | 94.2% | – | 97.3% | 103% | 102% | 88.2% | 101% | 87.9% |
| Cc1ccc(S(N)(=O)=O)cc1Cl | 103% | 105% | 103% | 115% | 110% | 109% | 115% | 117% | 117% | 102% | 77.9% | 114% | 114% | 96.3% | 104% | 116% | 112% |
| O=CNCCc1ccccc1 | 102% | 102% | 97.7% | 103% | 97% | 110% | 115% | 102% | 106% | 101% | 96.5% | 102% | 113% | – | 102% | 122% | 131% |
